Laboratory results from PubChem BioAssay.
The source made the active and inactive calls. Unless noted, how the calls were made is not given here.

How the values were obtained:
[1] = test system: Wnt5a (protein binding on small-molecule microarray); test: small molecules binding Wnt5a protein – biophysical, small-molecule microarray, 635/667 nm fluorescence, primary screen (AID 1142); details: 635 nm fluorescence, higher = more signal;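 further: fluorescence read at 667 nm with signal to noise per printed feature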
[2] = ATP-based viability of Huh7 replicon cells – cell-based, CellTiter-Glo luminescence, basal, 48 h, cytotoxicity control for HCV replication inhibitor project, primary screen (AID 1143); details: higher = more signal, called active from +8 up or from −8 down;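 further: Huh7 hepatoma cells carrying a hepatitis C replication reporter with no stimulus; test concentration not given here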
[3] = Pseudomonas biofilm growth suppression – PAO1 strain, BacTiter-Glo luminescence, LB-PBS, primary screen (AID 1144); details: P. aeruginosa PAO1 biofilm, 12 h, higher = more signal
[4] = basal CRE-LacZ reporter activity in PC12 – cell-based, unstimulated, primary screen (AID 1145); details: no forskolin, luminescence, 4.5 h, higher = more signal, called active from +8 up or from −8 down
[5] = forskolin-driven CRE-LacZ activity in PC12 – cell-based, CRE-LacZ reporter, forskolin-stimulated, primary screen (AID 1146); details: luminescence, 4.5 h, higher = more signal, called active from +8 up or from −8 down;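 further: PC12 cells with 6xCRE LacZ reporter stimulated by forskolin 10 µM; beta-galactosidase reporter signal reflecting CREB driven transcription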
[6] = target: Streptavidin (Streptomyces avidinii) (UniProt P22629); test: compounds binding control protein streptavidin – biophysical, small-molecule microarray, 635/667 nm fluorescence, artefact control for SMM compound annotation, primary screen (AID 1147); details: higher = more signal;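 further: signal reflects streptavidin binding to arrayed compounds as a control protein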
[7] = probe aInhba binding on compound microarray – biochemical, small-molecule microarray, 635/667 nm fluorescence, primary screen (AID 1148); details: higher = more signal;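 further: score merges 667nm spot fluorescence with signal-to-noise for antibody binding to printed compounds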
[8] = target: Torsin-1A (Homo sapiens) (UniProt O14656); test: TOR1A wild-type binding on microarray – cell lysate, small-molecule microarray, lysate, 635/667 nm, primary screen (AID 1149); details: COS7 hTOR1A-WT lysate, 635 nm fluorescence, higher = more signal
[9] = target: Torsin-1A (Homo sapiens) (UniProt O14656); test: torsin A mutant lysate binding on microarrays – cell lysate, small-molecule microarray, COS7 lysate, 635/667 nm fluorescence, primary screen (AID 1150); details: COS7 hTOR1A mutant lysate, 635 nm fluorescence, higher = more signal;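 further: score pools 667 nm emission and signal to noise measuring lysate protein binding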
[10] = test system: Sonic hedgehog protein (Shh); test: Sonic hedgehog microarray binding compounds – biochemical, small-molecule microarray, 635/667 nm fluorescence, primary screen (AID 1151); details: 635 nm fluorescence, higher = more signal;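 further: Shh protein binding to compounds spotted on small-molecule microarray slides; score combines spot fluorescence intensity with signal-to-noise across triplicate slides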

Streptavidin (Streptomyces avidinii), sequence (P22629 whole entry, looked up): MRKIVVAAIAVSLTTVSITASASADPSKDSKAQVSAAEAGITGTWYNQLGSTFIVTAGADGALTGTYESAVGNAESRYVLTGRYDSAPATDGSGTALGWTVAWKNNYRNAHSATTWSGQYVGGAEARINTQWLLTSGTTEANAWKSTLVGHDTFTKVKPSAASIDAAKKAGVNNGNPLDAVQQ
Torsin-1A (Homo sapiens), sequence (O14656 whole entry, looked up): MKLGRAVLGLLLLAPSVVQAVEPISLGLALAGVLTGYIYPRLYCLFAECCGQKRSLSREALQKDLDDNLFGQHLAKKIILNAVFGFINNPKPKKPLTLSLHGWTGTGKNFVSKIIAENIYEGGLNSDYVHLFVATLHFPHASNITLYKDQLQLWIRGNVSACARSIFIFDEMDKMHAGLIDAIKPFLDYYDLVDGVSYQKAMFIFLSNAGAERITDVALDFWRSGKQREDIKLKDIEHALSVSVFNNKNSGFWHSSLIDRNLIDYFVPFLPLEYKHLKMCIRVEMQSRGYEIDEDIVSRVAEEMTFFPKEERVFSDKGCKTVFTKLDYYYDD

Compound	composite z-score [1]	z-score [2]	z-score [3]	z-score [4]	z-score [5]	composite z-score [6]	composite z-score [7]	composite z-score [8]	composite z-score [9]	composite z-score [10]
[N-]=[N+]=NCc1ccccc1[C@H]1OC(c2ccc(OCCCO)cc2)=N[C@@]1(Cc1ccccc1N=[N+]=[N-])C(N)=O	0.395	-1.38 (inactive)	-1.13 (inactive)	0.0451 (inactive)	-0.697 (inactive)	1.23	0.472	1.55	0.949	0.183
CC1CC/C=C\[C@H]2OC34C=CCN(C(C)C)C(=O)[C@H]3N(C(C)CO)C(=O)[C@@H]4C2C(=O)O1 (stereo not given in full)	-0.293	0.143 (inactive)	-0.657 (inactive)	-1.04 (inactive)	-0.627 (inactive)	-0.447	1.09	0.0269	-0.381	1.09
COCCOC(=O)N1C(=O)[C@@]2(c3cc(C#CCCO)ccc31)[C@H](C(=O)N1CCN(c3ncccn3)CC1)[C@H]1C(=O)O[C@H](c3ccccc3)[C@H](c3ccccc3)N1[C@@H]2c1ccc(OCCO)cc1	0.624	-0.445 (inactive)	0.386 (inactive)	1.05 (inactive)	0.136 (inactive)	1.26	0.0528	-0.279	0.458	1.99
CC[C@@H](O[Si](C#C[Si](C(C)C)(C(C)C)C(C)C)(C(C)C)C(C)C)c1cn([C@H](C)c2ccccc2)nn1	-0.026	0.428 (inactive)	-0.0357 (inactive)	-0.374 (inactive)	0.266 (inactive)	0.693	-0.0044	0.398	0.458	0.634
COC(=O)[C@]1(Cc2ccccc2CN=[N+]=[N-])N=C(c2ccc(OCCCO)cc2)O[C@@H]1c1ccccc1N=[N+]=[N-]	0.786	-5.02 (inactive)	-0.332 (inactive)	3.72 (inactive)	0.335 (inactive)	-0.174	0.0082	-0.0005	-0.147	0.336
COc1ccc([Si](C)(C)[C@@H]2[C@@H](CC(=O)N3CCC[C@H]3CO)O[C@]3(C(=O)N(Cc4cccc(N5C(=O)c6cccc7cccc5c67)c4)c4ccccc43)[C@H]2C)cc1	0.614	-5.86 (inactive)	-0.334 (inactive)	0.819 (inactive)	-1.41 (inactive)	0.609	-0.129	0.729	0.499	1.42
O=C1c2ccccc2[C@@]2(Cc3ccccc3N(CC(F)(F)F)C2=O)[C@H](c2ccc(CO)cc2)N1Cc1ccccc1	0.104	-4.1 (inactive)	-0.692 (inactive)	-0.258 (inactive)	-0.616 (inactive)	0.0298	-0.149	-0.118	-0.175	1.82
C=CCNC(=O)[C@@H]1[C@H]2C(=O)O[C@H](c3ccccc3)[C@H](c3ccccc3)N2[C@H](c2ccc(OCCO)cc2)[C@@]12C(=O)Nc1ccc(C#CCNC(N)=O)cc12	0.0977	0.414 (inactive)	0.0575 (inactive)	0.155 (inactive)	0.0297 (inactive)	0.987	-0.0195	0.564	0.19	0
COC(=O)[C@H]1N=C(c2ccc(OCCCO)cc2)O[C@H]1c1ccccc1N=[N+]=[N-]	0.563	-2.38 (inactive)	-0.17 (inactive)	1.18 (inactive)	0.226 (inactive)	0.489	0.317	0.698	0.175	-0.207
COCCOC(=O)N1C(=O)[C@@]2(c3cc(C#CCC(C(=O)OC)C(=O)OC)ccc31)[C@H](C(=O)N1CCc3cc(OC)c(OC)cc3C1)[C@H]1C(=O)O[C@H](c3ccccc3)[C@H](c3ccccc3)N1[C@@H]2c1ccccc1OCCO	0.725	-3.46 (inactive)	-0.893 (inactive)	-1.14 (inactive)	0.149 (inactive)	0.593	-0.025	0.897	0.949	1.73
C=CCC(OC(C)=O)[C@@H]1[C@@H](N(Cc2ccc(-c3ccccc3)cc2)C(=O)Cc2ccc(OC)cc2)c2cc(OCCCO)ccc2N1C(=O)Cc1ccc(OC)cc1 (stereo not given in full)	0.0361	-1.79 (inactive)	1.04 (inactive)	0.642 (inactive)	0.482 (inactive)	0.222	0.169	0.172	0.212	0.363
